Records with an inconclusive call do not appear. The source made the active and inactive calls. The call rests on the fitted dose curve; in most records, active means well fitted curve in the direction sought with a large enough effect; inconclusive means small, poorly fitted or top-dose-only effect, or another doubt; inactive means no such curve, though single readings can be large; an effect the other way counts as inactive or inconclusive.
Target: Aldehyde dehydrogenase, mitochondrial (Homo sapiens) (UniProt P05091)
Test: qHTS for Inhibitors of the Aldehyde Dehydrogenase Family (ALDH2) Primary screen (AID 2061308);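 further: plate controls were vehicle for no effect and reference inhibitor for full effect; nearly all actives have a fitted effect of over 55% in size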
Settings: ALDH2 enzyme inhibition qHTS, 1536-well; series mostly up to 56 µM; activity change, negative = inhibition: at the top concentration

Row | Compound | activity change, negative = inhibition | Potency
1 | COc1ccccc1CNc1ccc(S(=O)(=O)Nc2nccs2)cc1 | 18.7% (inactive) | –
2 | Fc1ccc(-c2noc(CCCCSc3nnc(-c4cccc5ccccc45)o3)n2)cc1 | – | inactive
3 | Cc1cc(C)nc(NC(=S)N2CCN(c3nnc(C(F)(F)F)s3)CC2)c1 | 12.9% (inactive) | –
4 | Cc1ccc2c(c1)/C(=C\c1cc(Cl)c(O)c(Cl)c1)C(=O)N2 | -17.7% (inactive) | –
5 | C=C(NC(=O)C(=C)NC(=O)c1csc(C2=NC3c4csc(n4)C4NC(=O)c5csc(n5)C(C(C)(O)C(C)O)NC(=O)C5CSC(=N5)/C(=C/C)NC(=O)C(C(C)O)NC(=O)c5csc(n5)C3(CC2)NC(=O)C(C)NC(=O)C(=C)NC(=O)C(C)NC(=O)C(C(C)CC)NC2C=Cc3c(C(C)O)cc(nc3C2O)C(=O)OC4C)n1)C(N)=O (stereo not given) | -23.2% (inactive) | –
6 | O=S(=O)(c1ccc2c(c1)OCCO2)N1CCN(S(=O)(=O)c2ccccn2)CC1 | 6.72% (inactive) | –
7 | O=S(=O)(NC1CCCC(NS(=O)(=O)c2c(F)cccc2F)C1)c1ccc2c(c1)OCCO2 (stereo not given) | 17.9% (inactive) | –
8 | O=C(Nc1ccc(Cl)c(S(=O)(=O)N2CCOCC2)c1)c1ccc(S(=O)(=O)N2CCCCC2)cc1 | 8.31% (inactive) | –
9 | Cc1ccc(OCCn2c(CCNC(=O)c3cccc(C#N)c3)nc3ccccc32)cc1 | -4.09% (inactive) | –
10 | O=C1Nc2ccccc2C1Cc1cc(Cl)c(O)c(Cl)c1 (stereo not given) | 14.1% (inactive) | –
11 | O=C(Nc1ccc(-c2nc3ccccc3[nH]2)cc1)Nc1ccc2c(c1)CCCO2 | 4.27% (inactive) | –
12 | COc1cc(OC)cc(-c2nnc3n2N=C(c2ccc(OC)cc2OC)CS3)c1 | 0.0445% (inactive) | –
13 | O=C1CCCC2=C1C1(CCCC1)N=C(Nc1nc3ccccc3n1Cc1ccccc1)N2 | -1.92% (inactive) | –
14 | CC(=O)Nc1sc2c(c1-c1cccc3c1sc1ccccc13)CCNC2 | -11.7% (inactive) | –
15 | O=S(=O)(c1ccc2ccccc2c1)N1CCN(S(=O)(=O)c2c(F)cccc2F)CC1 | – | inactive
16 | O=S(=O)(c1ccc2c(c1)OCCO2)C1CCC(S(=O)(=O)c2c(F)cccc2F)CC1 (stereo not given) | – | inactive
17 | CCOc1cc(CCNC(=O)c2cc3sccc3n2Cc2ccccc2)cc(F)c1OCC | -9.54% (inactive) | –
18 | O=C1CCCC2=C1C(c1[nH]ncc1Cl)N=C(Nc1nc3cc(Br)ccc3o1)N2 (stereo not given) | 8.28% (inactive) | –
19 | CCCn1c(C)nc2c(NCCCN(C)C)nc(C)nc21 | 7.29% (inactive) | –
20 | COc1ccnc(NC(=S)N2CCN(c3cc(C(F)(F)F)cc(C(F)(F)F)c3)CC2)c1 | 7.12% (inactive) | –

Row | Compound | activity change, negative = inhibition | Potency
21 | CC(C)(C)OC(=O)NCC(=O)NNC(=O)C(C(=O)OCc1ccccc1)c1ccccc1 (stereo not given) | 2.9% (inactive) | –
22 | CCC(=O)NC(c1ccc2c(c1)OCO2)c1cc(Cl)c2cccnc2c1O (stereo not given) | -16.1% (inactive) | –
23 | C[C@@H]1CC[C@]2(C(=O)O)CC[C@]3(C)C(=CCC4[C@@]5(C)C[C@@H](O)[C@H](O)[C@@](C)(CO)C5CC[C@]43C)C2[C@H]1C (stereo not given in full) | 0.876% [at 28 µM] (inactive) | –
24 | Cc1cccc(C2N=C(Nc3nc4ccccc4o3)NC3=C2C(=O)CCC3)c1 (stereo not given) | -0.88% (inactive) | –
25 | O=C1CCc2cc(S(=O)(=O)Nc3ccc(F)c(Cl)c3)ccc2N1 | 14% (inactive) | –
26 | Cc1noc(C)c1-c1ccc2ncnc(NCc3ccccc3C(F)(F)F)c2c1 | 5.12% (inactive) | –
27 | Cc1cc(NC(=O)c2csc(NC(=O)Cc3ccc(Cl)c(Cl)c3)n2)no1 | -17.5% (inactive) | –
28 | COc1ccccc1NS(=O)(=O)c1ccc2c(c1)CCC(=O)N2 | -16.9% (inactive) | –
29 | CC(=O)O[C@@H]1c2c3c(cc(O)c2C(=O)O[C@@H]1C)O[C@@]1(C)[C@@H](O)C[C@H]2C(C)(C)C(=O)C=C[C@]2(C)[C@@H]1C3 | -4% [at 28 µM] (inactive) | –
30 | Cc1cccc(C)c1-n1c(SCC(=O)Nc2ccc(C(=O)O)cc2)nnc1-c1ccc([S+](=O)([O-])N2CCCC2)cc1 | -14.1% (inactive) | –
31 | COc1ccc(C2c3c(N)nc(CCCc4ccccc4)nc3Oc3ccc4ccccc4c32)cc1OC (stereo not given) | -18.2% (inactive) | –
32 | O=[S+]([O-])(c1ccc(OC(F)(F)F)cc1)N1CCN([S+](=O)([O-])c2ccc3c(c2)OCCO3)CC1 | 1.87% (inactive) | –
33 | COc1cc(OC)cc(-c2nnc3n2N=C(c2c(OC)cccc2OC)CS3)c1 | 3.42% (inactive) | –
34 | CC1=C(C(=O)Nc2ccccc2)C(c2ccccc2Cl)N=C(Nc2nc3ccccc3o2)N1 (stereo not given) | 11.4% (inactive) | –
35 | O=C(CCCCSc1nnc(-c2cccc3ccccc23)o1)Oc1ccc(F)cc1 | 1.97% (inactive) | –
36 | Cc1ccc(-c2nn3c(C)nnc3s2)cc1NC(=O)c1ccc(-c2cccc(Cl)c2)o1 | – | inactive
37 | CCOC(=O)C1CCN(C(=O)C2(NC(=O)Nc3ccccc3Cl)CCC2)CC1 | 13.8% (inactive) | –
38 | S=P(c1ccccc1)(c1ccccc1)c1c[n+](C/C=C/c2ccccc2)c2ccccn12 | 10.7% (inactive) | –
39 | COc1cc(OC)cc(N2CCN(C(=S)Nc3cc(C)cc(C)n3)CC2)c1 | -7.81% (inactive) | –
40 | C=C1C(=O)OC2/C=C(\COC(C)=O)CC/C=C(\C=O)CC(OC(=O)C(C)CC)C12 (stereo not given) | 2.03% [at 28 µM] (inactive) | –

Target: Retinaldehyde dehydrogenase 3 (Homo sapiens) (UniProt P47895)
Test: qHTS for Inhibitors of the Aldehyde Dehydrogenase Family (ALDH1A3) Primary screen (AID 2061315);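 further: plate controls were DMSO vehicle for no effect and reference inhibitor for full effect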
Settings: ALDH inhibition qHTS; series mostly up to 56 µM; activity change, negative = inhibition: at the top concentration

Row | Compound | activity change, negative = inhibition | Potency
41 | COc1ccccc1CNc1ccc(S(=O)(=O)Nc2nccs2)cc1 | 1.01% (inactive) | –
42 | Fc1ccc(-c2noc(CCCCSc3nnc(-c4cccc5ccccc45)o3)n2)cc1 | – | inactive
43 | Cc1cc(C)nc(NC(=S)N2CCN(c3nnc(C(F)(F)F)s3)CC2)c1 | 16.1% (inactive) | –
44 | Cc1ccc2c(c1)/C(=C\c1cc(Cl)c(O)c(Cl)c1)C(=O)N2 | 1.75% (inactive) | –
45 | C=C(NC(=O)C(=C)NC(=O)c1csc(C2=NC3c4csc(n4)C4NC(=O)c5csc(n5)C(C(C)(O)C(C)O)NC(=O)C5CSC(=N5)/C(=C/C)NC(=O)C(C(C)O)NC(=O)c5csc(n5)C3(CC2)NC(=O)C(C)NC(=O)C(=C)NC(=O)C(C)NC(=O)C(C(C)CC)NC2C=Cc3c(C(C)O)cc(nc3C2O)C(=O)OC4C)n1)C(N)=O (stereo not given) | 24.7% (inactive) | –
46 | O=S(=O)(c1ccc2c(c1)OCCO2)N1CCN(S(=O)(=O)c2ccccn2)CC1 | 0.53% (inactive) | –
47 | O=S(=O)(NC1CCCC(NS(=O)(=O)c2c(F)cccc2F)C1)c1ccc2c(c1)OCCO2 (stereo not given) | 3.1% (inactive) | –
48 | O=C(Nc1ccc(Cl)c(S(=O)(=O)N2CCOCC2)c1)c1ccc(S(=O)(=O)N2CCCCC2)cc1 | -1.61% (inactive) | –
49 | Cc1ccc(OCCn2c(CCNC(=O)c3cccc(C#N)c3)nc3ccccc32)cc1 | 2.59% (inactive) | –
50 | O=C1Nc2ccccc2C1Cc1cc(Cl)c(O)c(Cl)c1 (stereo not given) | -7.88% (inactive) | –
51 | O=C(Nc1ccc(-c2nc3ccccc3[nH]2)cc1)Nc1ccc2c(c1)CCCO2 | -10.2% (inactive) | –
52 | COc1cc(OC)cc(-c2nnc3n2N=C(c2ccc(OC)cc2OC)CS3)c1 | 0.762% (inactive) | –
53 | O=C1CCCC2=C1C1(CCCC1)N=C(Nc1nc3ccccc3n1Cc1ccccc1)N2 | 8.13% (inactive) | –
54 | CC(=O)Nc1sc2c(c1-c1cccc3c1sc1ccccc13)CCNC2 | -3.57% (inactive) | –
55 | O=S(=O)(c1ccc2ccccc2c1)N1CCN(S(=O)(=O)c2c(F)cccc2F)CC1 | – | inactive
56 | O=S(=O)(c1ccc2c(c1)OCCO2)C1CCC(S(=O)(=O)c2c(F)cccc2F)CC1 (stereo not given) | – | inactive
57 | CCOc1cc(CCNC(=O)c2cc3sccc3n2Cc2ccccc2)cc(F)c1OCC | -6.84% (inactive) | –
58 | O=C1CCCC2=C1C(c1[nH]ncc1Cl)N=C(Nc1nc3cc(Br)ccc3o1)N2 (stereo not given) | 0.854% (inactive) | –
59 | CCCn1c(C)nc2c(NCCCN(C)C)nc(C)nc21 | -6.94% (inactive) | –
60 | COc1ccnc(NC(=S)N2CCN(c3cc(C(F)(F)F)cc(C(F)(F)F)c3)CC2)c1 | 7.13% (inactive) | –

Row | Compound | activity change, negative = inhibition | Potency
61 | CC(C)(C)OC(=O)NCC(=O)NNC(=O)C(C(=O)OCc1ccccc1)c1ccccc1 (stereo not given) | 12.9% (inactive) | –
62 | CCC(=O)NC(c1ccc2c(c1)OCO2)c1cc(Cl)c2cccnc2c1O (stereo not given) | -29% (inactive) | –
63 | C[C@@H]1CC[C@]2(C(=O)O)CC[C@]3(C)C(=CCC4[C@@]5(C)C[C@@H](O)[C@H](O)[C@@](C)(CO)C5CC[C@]43C)C2[C@H]1C (stereo not given in full) | 0.49% [at 28 µM] (inactive) | –
64 | Cc1cccc(C2N=C(Nc3nc4ccccc4o3)NC3=C2C(=O)CCC3)c1 (stereo not given) | 30.8% (inactive) | –
65 | O=C1CCc2cc(S(=O)(=O)Nc3ccc(F)c(Cl)c3)ccc2N1 | -0.727% (inactive) | –
66 | Cc1noc(C)c1-c1ccc2ncnc(NCc3ccccc3C(F)(F)F)c2c1 | 1.88% (inactive) | –
67 | Cc1cc(NC(=O)c2csc(NC(=O)Cc3ccc(Cl)c(Cl)c3)n2)no1 | 18.7% (inactive) | –
68 | COc1ccccc1NS(=O)(=O)c1ccc2c(c1)CCC(=O)N2 | -7.99% (inactive) | –
69 | CC(=O)O[C@@H]1c2c3c(cc(O)c2C(=O)O[C@@H]1C)O[C@@]1(C)[C@@H](O)C[C@H]2C(C)(C)C(=O)C=C[C@]2(C)[C@@H]1C3 | 9.36% [at 28 µM] (inactive) | –
70 | Cc1cccc(C)c1-n1c(SCC(=O)Nc2ccc(C(=O)O)cc2)nnc1-c1ccc([S+](=O)([O-])N2CCCC2)cc1 | 7.85% (inactive) | –
71 | COc1ccc(C2c3c(N)nc(CCCc4ccccc4)nc3Oc3ccc4ccccc4c32)cc1OC (stereo not given) | 3.18% (inactive) | –
72 | O=[S+]([O-])(c1ccc(OC(F)(F)F)cc1)N1CCN([S+](=O)([O-])c2ccc3c(c2)OCCO3)CC1 | -11.5% (inactive) | –
73 | COc1cc(OC)cc(-c2nnc3n2N=C(c2c(OC)cccc2OC)CS3)c1 | 4.36% (inactive) | –
74 | CC1=C(C(=O)Nc2ccccc2)C(c2ccccc2Cl)N=C(Nc2nc3ccccc3o2)N1 (stereo not given) | 11% (inactive) | –
75 | O=C(CCCCSc1nnc(-c2cccc3ccccc23)o1)Oc1ccc(F)cc1 | 15.6% (inactive) | –
76 | Cc1ccc(-c2nn3c(C)nnc3s2)cc1NC(=O)c1ccc(-c2cccc(Cl)c2)o1 | – | inactive
77 | CCOC(=O)C1CCN(C(=O)C2(NC(=O)Nc3ccccc3Cl)CCC2)CC1 | -2.92% (inactive) | –
78 | S=P(c1ccccc1)(c1ccccc1)c1c[n+](C/C=C/c2ccccc2)c2ccccn12 | 2.17% (inactive) | –
79 | COc1cc(OC)cc(N2CCN(C(=S)Nc3cc(C)cc(C)n3)CC2)c1 | -15.3% (inactive) | –
80 | C=C1C(=O)OC2/C=C(\COC(C)=O)CC/C=C(\C=O)CC(OC(=O)C(C)CC)C12 (stereo not given) | -13.5% [at 28 µM] (inactive) | –
